The text below walks through data of PubChem BioAssay.

Results with a measured potency or affinity are listed apart. Inconclusive results are not listed. Calls of active or inactive are those of the source.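 How the source made its calls: active means fitted half-maximal concentration for viability loss no higher than twice the top valid dose, in every repeat run; inconclusive means repeat runs disagree, flat partial loss, or poor curve fit; inactive means the rest.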

The nature of the experiment: IOSE-T80 viability loss, PAX8-independent line – cell-based, cherry-pick, selectivity assay for PAX8 inhibitor project, dose response (AID 687032).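 Further: cells exposed to compound for 96 h before reading.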 As to conditions: CellTiterGlo ATP luminescence, 96 h; series mostly up to 35 µM.
With `C[C@@H]1CCCCO[C@H](CN(C)C(=O)Nc2ccc(C(F)(F)F)cc2)[C@H](C)CN([C@@H](C)CO)C(=O)c2cc(NS(=O)(=O)c3ccc(Cl)cc3)ccc2O1`, the compound was classed as inactive.
As for `C[C@H](O)C#Cc1cnc2c(c1)C(=O)N([C@H](C)CO)C[C@H](C)[C@H](CN(C)Cc1ccc(-c3ccccc3)cc1)O2`, the entry is “inactive”; as for `Cc1ccc(S(=O)(=O)N(C)C[C@@H]2Oc3cc(C#Cc4ccncc4)ccc3S(=O)(=O)N([C@@H](C)CO)C[C@H]2C)cc1`, “inactive”.
As for `O=C(C[C@@H]1C[C@H]2c3cc(NC(=O)C4CCOCC4)ccc3O[C@H]2[C@H](CO)O1)NCc1ccc(Oc2ccccc2)cc1`, the entry is “inactive”.
`C[C@@H]1CCCCO[C@@H](CN(C)Cc2ccc(C(F)(F)F)cc2)[C@H](C)CN([C@H](C)CO)C(=O)c2cc(NS(=O)(=O)c3ccc(Cl)cc3)ccc2O1`: the compound was classed as inactive.
As for `Cc1ccc(S(=O)(=O)N(C)C[C@H]2OCCCC[C@@H](C)Oc3ccc(NS(=O)(=O)c4ccc(F)cc4)cc3C(=O)N([C@@H](C)CO)C[C@H]2C)cc1`, the compound was classed as inactive.
With `C[C@@H]1CCCCO[C@H](CN(C)C(=O)Cc2ccccc2)[C@H](C)CN([C@@H](C)CO)C(=O)c2cc(NC(=O)Nc3ccc(C(F)(F)F)cc3)ccc2O1`, the result was inactive.
As for `Cc1ccc(S(=O)(=O)Nc2ccc3c(c2)C(=O)N([C@H](C)CO)C[C@H](C)[C@H](CN(C)C(=O)c2ccccc2)OCCCC[C@H](C)O3)cc1`, the entry is “inactive”; as for `COc1ccc(S(=O)(=O)Nc2ccc3c(c2)CC(=O)N([C@H](C)CO)C[C@H](C)[C@@H](CN(C)Cc2ccc(-c4ccccc4)cc2)O3)cc1`, “inactive”.
Take `C[C@@H]1CCCCO[C@H](CN(C)S(=O)(=O)c2ccc(Cl)cc2)[C@@H](C)CN([C@@H](C)CO)C(=O)c2cc(NC(=O)CCC(F)(F)F)ccc2O1`: the outcome was inactive.
Consider `Cc1ccc(S(=O)(=O)Nc2ccc3c(c2)C(=O)N([C@@H](C)CO)C[C@@H](C)[C@H](CN(C)Cc2ccc(Cl)c(Cl)c2)OCCCC[C@@H](C)O3)cc1`, for which the call was inactive.
Regarding `CN1c2ccc(-c3ccc(C#N)cc3)cc2[C@@H]2[C@@H](CCN2C(=O)NC2CCCCC2)[C@@H]1CO`, the compound was called inactive.
In the case of `C[C@H]1CCCCO[C@H](CN(C)C(=O)Nc2ccc(C(F)(F)F)cc2)[C@@H](C)CN([C@@H](C)CO)C(=O)c2cc(NC(=O)c3ccncc3)ccc2O1`, the call was inactive.
On to `COc1ccccc1S(=O)(=O)N(C)C[C@@H]1Oc2cc(C#CCC3CCCC3)ccc2S(=O)(=O)N([C@@H](C)CO)C[C@@H]1C`, for which the compound was called inactive.
`C[C@@H]1CN([C@H](C)CO)C(=O)c2cc(NC(=O)Nc3ccc(F)cc3)ccc2O[C@@H](C)CCCCO[C@H]1CN(C)C(=O)Nc1ccc(F)cc1`: the compound was called inactive.
To `Cc1ccc(S(=O)(=O)N(C)C[C@H]2Oc3ccc(NC(=O)Nc4ccc(C(F)(F)F)cc4)cc3CC(=O)N([C@H](C)CO)C[C@@H]2C)cc1` belongs “inactive”; to `CCCN(C)C[C@H]1OCCCC[C@@H](C)Oc2ccc(NC(=O)c3ccccc3)cc2C(=O)N([C@H](C)CO)C[C@H]1C`, “inactive”.
Regarding `C[C@@H]1CN([C@H](C)CO)S(=O)(=O)c2ccc(C#Cc3ccncc3)cc2O[C@H]1CN(C)C(=O)Nc1ccc2c(c1)OCO2`, the compound was called inactive.
To `C[C@@H]1CN([C@H](C)CO)C(=O)c2cc(NC(=O)Nc3ccc(C(F)(F)F)cc3)ccc2O[C@@H](C)CCCCO[C@H]1CN(C)Cc1ccc(Cl)c(Cl)c1` belongs “inactive”; to `C[C@H](CO)N1C[C@H](C)[C@H](CN(C)C(=O)NC2CCCCC2)OCCCC[C@H](C)Oc2ccc(NC(=O)Nc3ccc(C(F)(F)F)cc3)cc2C1=O`, “inactive”; to `C[C@@H]1CN([C@H](C)CO)C(=O)Cc2cc(NC(=O)Nc3ccc(F)cc3)ccc2O[C@@H]1CN(C)Cc1ccc(Cl)c(Cl)c1`, “inactive”.
As for `C[C@@H]1CN([C@@H](C)CO)C(=O)c2ccccc2-c2ccccc2CO[C@H]1CN(C)Cc1ccccc1C(F)(F)F`, the entry is “inactive”.
As for `Cc1ccc(S(=O)(=O)Nc2ccc3c(c2)C(=O)N([C@@H](C)CO)C[C@H](C)[C@@H](CN(C)C(=O)Nc2ccc(C(F)(F)F)cc2)OCCCC[C@H](C)O3)cc1`, the entry is “inactive”.
As to `Cc1ccc(S(=O)(=O)N(C)C[C@@H]2Oc3c(NC(=O)c4ccc(-c5nccs5)cc4)cccc3C(=O)N([C@@H](C)CO)C[C@@H]2C)cc1`, the compound was classed as inactive.
To `C[C@@H]1CN([C@H](C)CO)C(=O)Cc2cc(NC(=O)Cc3ccccc3)ccc2O[C@@H]1CN(C)Cc1ccc(C(F)(F)F)cc1` belongs “inactive”; to `C[C@H](CO)N1C[C@H](C)[C@H](CN(C)Cc2ccc(Cl)c(Cl)c2)Oc2c(NS(=O)(=O)c3ccc(Cl)cc3)cccc2C1=O`, “inactive”; to `C[C@@H]1CN([C@H](C)CO)C(=O)c2cc(NC(=O)c3ccncc3)ccc2O[C@@H](C)CCCCO[C@H]1CN(C)Cc1ccc(C(F)(F)F)cc1`, “inactive”.
In the case of `C[C@@H]1CN([C@@H](C)CO)C(=O)c2cc(NS(=O)(=O)c3ccc(Cl)cc3)ccc2O[C@@H](C)CCCCO[C@H]1CN(C)Cc1ccc(C(F)(F)F)cc1`, the call was inactive.
To `C[C@H]1CCCCO[C@@H](CN(C)C(=O)c2ccccc2)[C@@H](C)CN([C@@H](C)CO)C(=O)c2cc(NC(=O)Nc3ccc(C(F)(F)F)cc3)ccc2O1` belongs “inactive”.
In the case of `C[C@@H]1CN([C@@H](C)CO)C(=O)c2cc(NS(=O)(=O)c3ccccc3)ccc2O[C@@H](C)CCCCO[C@@H]1CN(C)Cc1ccc(C(F)(F)F)cc1`, the result was inactive.
On to `C[C@@H]1CN([C@H](C)CO)C(=O)c2cc(NC(=O)Nc3ccccc3)ccc2O[C@@H](C)CCCCO[C@H]1CN(C)Cc1ccc(Cl)c(Cl)c1`, for which the compound was called inactive.
As for `C[C@@H]1CCCCO[C@@H](CN(C)Cc2ccc(Cl)c(Cl)c2)[C@H](C)CN([C@@H](C)CO)C(=O)c2cc(NC(=O)Cc3ccccc3)ccc2O1`, the entry is “inactive”; as for `C[C@H]1CCCCO[C@H](CN(C)S(=O)(=O)c2ccc(Cl)cc2)[C@@H](C)CN([C@@H](C)CO)C(=O)c2cc(NS(=O)(=O)c3ccc(Cl)cc3)ccc2O1`, “inactive”.
To `C[C@@H]1CN([C@@H](C)CO)C(=O)c2cc(NC(=O)c3ccccc3)ccc2O[C@@H](C)CCCCO[C@H]1CN(C)Cc1ccc(C(F)(F)F)cc1` belongs “inactive”; to `C[C@@H]1CCCCO[C@H](CN(C)C)[C@H](C)CN([C@H](C)CO)C(=O)c2cc(NC(=O)Nc3cccc4ccccc34)ccc2O1`, “inactive”; to `C[C@H](CO)N1C[C@H](C)[C@@H](CN(C)C(=O)NC2CCCCC2)Oc2cc(C#Cc3ccc(F)cc3)ccc2S1(=O)=O`, “inactive”.
As for `C[C@H]1CCCCO[C@@H](CN(C)C(=O)Nc2ccc(C(F)(F)F)cc2)[C@@H](C)CN([C@@H](C)CO)C(=O)c2cc(NS(=O)(=O)c3cn(C)cn3)ccc2O1`, the entry is “inactive”; as for `COc1ccccc1-c1ccc2c(c1)O[C@H](CN(C)Cc1ccc3c(c1)OCO3)[C@H](C)CN([C@@H](C)CO)S2(=O)=O`, “inactive”.
For `C[C@@H]1CCCCO[C@H](CN(C)C(=O)NC2CCCCC2)[C@@H](C)CN([C@@H](C)CO)C(=O)c2cc(NC(=O)Nc3ccc(C(F)(F)F)cc3)ccc2O1`, the call was inactive.
As for `C[C@@H]1CN([C@@H](C)CO)C(=O)Cc2cc(NS(=O)(=O)c3ccc(F)cc3)ccc2O[C@H]1CN(C)Cc1ccc(Oc2ccccc2)cc1`, the entry is “inactive”.
